IMPase Li cell: IMPase inhibition in cells with lithium potentiation; CHO-M1 cells, IP1 TR-FRET (IP-One), carbachol + lithium; Potency, µM (doses to about 59.4 µM), for the others: at the highest dose activity, negative = IMPase inhibition, hits mostly inhibitors; actives 0.35% (n = 210,000); AID 1457;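 also: IP1 builds up when IMPase is blocked and the TR-FRET signal falls; potency is read from the fitted curve at half-maximal effect; plate controls were basal vehicle for no effect and high inhibitor control for full effect; nearly all actives have a fitted effect of over 50% in size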
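Test compounds were applied to CHO-M1 cells previously cultured for 16–30 h at 2000 per well. A small lithium amount accompanied them; after 30 min at 37C, IP1 was quantified by TR-FRET.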
PNC inhibitor: perinucleolar compartment assembly inhibition | PC3M PTB-GFP, PNC prevalence imaging, 16 h; stronger effect = lower value | activity change (PNC), negative = inhibition, % at 10 µM | actives 3.1% (n = 140,000);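 active = readout at or below -70, meaning at least 70% loss of cells showing the perinucleolar compartment, a nuclear body marking cancer cells; inconclusive = readout between -30 and a set limit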;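 also: plate controls were DMSO wells for no effect and camptothecin positive control wells for full effect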
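Compounds are pinned in duplicate onto adhered PC3M cells stably expressing GFP-tagged PTB and incubated 16 h at 37 C. Cells are then fixed, nuclei stained with Hoechst, and PNC-positive cells counted.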
NPSR antag: blocks cAMP signaling of the human neuropeptide S receptor. AID 1461. CHO-NPSR cells, cAMP TR-FRET, antagonist mode. Potency, µM (series often up to 38.3 µM), without a hit: at the top dose activity change, negative = inhibition, actives largely listed as inhibitors. Q6W5P4. actives 1% (n = 220,000); also: potency is read from the fitted curve at half-maximal effect; % is scaled to controls: 0 for no effect and ±100 for the full control effect; nearly all actives have a fitted effect of over 50% in size
Target sequence (Q6W5P4 whole entry, looked up): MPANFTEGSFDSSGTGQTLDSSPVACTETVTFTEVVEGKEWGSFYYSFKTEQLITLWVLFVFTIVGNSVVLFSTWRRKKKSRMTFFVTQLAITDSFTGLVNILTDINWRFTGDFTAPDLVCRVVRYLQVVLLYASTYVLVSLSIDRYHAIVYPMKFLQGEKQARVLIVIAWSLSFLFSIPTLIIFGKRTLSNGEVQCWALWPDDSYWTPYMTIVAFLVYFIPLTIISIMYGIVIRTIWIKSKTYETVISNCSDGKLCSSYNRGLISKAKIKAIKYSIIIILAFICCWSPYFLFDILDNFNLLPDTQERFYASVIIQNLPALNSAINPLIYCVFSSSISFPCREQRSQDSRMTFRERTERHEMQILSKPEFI
IMPase cell inh: cell-permeable inhibitors of inositol monophosphatase (IMPase); P97697; CHO-M1 cells, IP1 accumulation, HTRF TR-FRET ratio; inhibition (IP1 accumulation), % at 46.1 µM; 120,000 tested, under 10 active; AID 901; active = well fitted curve in the direction sought with a large enough effect in the signal ratio, not every such curve was filed as active; inconclusive = small, poorly fitted or top-dose-only effect, or a change in a side signal; inactive = no such curve, though single readings can be large or run the other way; the % refers to the signal ratio;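 also: cells stimulated with carbachol in lithium chloride buffer; plate controls were DMSO basal wells for no effect and reference inhibitor wells for full effect; higher means more IMPase inhibition seen as more IP1 and lower FRET ratio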
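Cellular IMPase inhibition is scored as a rise in cytosolic IP1, detected by competitive TR-FRET between d2-labelled IP1 and a europium anti-IP1 antibody. M1-expressing CHO cells were stimulated with carbachol for 30 min at 37C, with lithium (50 mM LiCl) present in the buffer.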
HttQ103 aggreg: mutant huntingtin aggregation inhibition; Potency, µM (series often up to 46.1 µM), for the others: at the highest dose activity change, negative = inhibition, usual class: inhibitors; actives 1.1% (n = 220,000); PC12 HttQ103-GFP aggregates, Acumen cytometry, 40 h; also: potency is read from the fitted curve at half-maximal effect; % is scaled to controls: 0 for no effect and ±100 for the full control effect; nearly all actives have a fitted effect of over 60% in size
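Quantitative HTS on tebufenozide-induced (100 nM) PC12 cells stably expressing polyQ103 Huntingtin exon 1–GFP. Reduction of bright GFP aggregates, detected by laser scanning cytometry after lysis, identified actives across the titration.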
HTT ATP protect: cytoprotection in Huntington HTT-Q103 PC12 cell model | PC12 HTT-Q103 induced, cytoprotection, ATP luminescence, 40 h | Potency, µM (titrated, usually from 56.4 µM), without a hit: cytoprotection (ATP increase), hits mostly activators | actives 0.14% (n = 230,000); also: potency is read from the fitted curve at half-maximal effect; % of control where 0% means no effect; nearly all actives have a fitted effect of over 45% in size
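Huntington model: PC12 line, ecdysone-inducible HTTQ103 exon1–GFP, tebufenozide 100 nM. Test articles in a dose series. Endpoint luminescence from cellular ATP.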
Starred values were filed as active, the others as inactive; ? = inconclusive; . = not tested or not shown; ! = a repeat was not active; [ ] = another dose, or the depositor's remark. Shown are actives, neighbours in structure and some others; about 3.4% of the full set was active somewhere. Unless noted, calls follow the shape of the dose curve; as a rule, active = well fitted curve in the direction sought with a large enough effect; inconclusive = small, poorly fitted or top-dose-only effect, or another doubt; inactive = no such curve, though single readings can be large; an effect the other way counts as inactive or inconclusive.

SMILES | IMPase Li cell | PNC inhibitor | NPSR antag | IMPase cell inh | HttQ103 aggreg | HTT ATP protect
Cc1ccc(NC(=O)C(=O)NCc2ccccn2)cc1 | 11% | . | 19% | . | -1% | -18%
CCOc1cc(S(=O)(=O)N2CCC(c3nc4ccccc4s3)CC2)c(OCC)cc1S(=O)(=O)N1CCCCC1 | -13%[38.3 µM] | 17 | 0%[46.1 µM] | 2 | 14% | 4%
CNC(=S)N/N=C1\C(=O)c2cccc3cccc1c23 | 22%[38.3 µM] | -11 | 3.2µM* | 7 | ? | -21%
CCn1c(Oc2ccc(F)cc2)nc2c1c(=O)n(C)c(=O)n2C | 3% | . | -1% | . | 11µM* | -32%
Cc1ccc2[nH]c3c(N4CCCCCC4)ncnc3c2c1 | 38%[38.3 µM] | ? | ? | 16 | 8.9µM* | 9%[1.9 µM]
CCOc1ccc(NC(=O)c2ccc(-c3cccc(Cl)c3C)o2)cc1 | . | . | . | -9 | . | .
O=C(OCC#CCSc1nc2ccccc2o1)c1ccco1 | 26%[38.3 µM] | -83* | 12%[46.1 µM] | -13 | -10% | -3%
CCOC(=O)c1sc(=NC(=O)c2cccc(OC)c2)n(C)c1C | . | 13 | 10µM* | 1 | 11% | -13%
CN(CC(=O)Nc1cccc2ccccc12)C(=O)c1cccc(S(=O)(=O)N(C)C)c1 | . | . | -7% | . | 15%[9.22 µM] | 16%[10 µM]
COc1ccc(Oc2coc3cc(OC(=O)/C=C/c4ccc(F)cc4)ccc3c2=O)cc1 | . | 35 | -2%[46.1 µM] | 1 | ? | -11%[10 µM]
CCC/C=N/NC(=O)c1cc(Br)ccc1O | 1% | -10 | 12% | . | 16µM* | 23%[10 µM]
Cc1cc(/C=N/n2cnnc2)c(C)n1-c1ccc(OCc2ccc(F)cc2)cc1 | 19%[38.3 µM] | 5 | -2%[46.1 µM] | 1 | 7.1µM* | -30%[10 µM]
CC(C)C(NC(=O)c1ccc(F)cc1)C(=O)NCC1CCCO1 (stereo not drawn) | . | . | -17% | . | -4%[9.22 µM] | -7%[10 µM]
Cc1ncc([N+](=O)[O-])n1Cc1ccccc1 | -2% | -22 | 5% | . | -12% | 22%[10 µM]
COc1ccc(C2C(C(=O)c3sc(C)nc3C)=C(O)C(=O)N2CCN(C)C)cc1OC (stereo not drawn) | 3%[38.3 µM] | -122* | 3%[46.1 µM] | -8 | -25% | -2%[10 µM]
O=C(CN1CCCCCC1)N1c2ccccc2C=Cc2ccccc21 | 59%[38.3 µM] | -106* | 0%[46.1 µM] | 18 | -9% | 13%
O=C(Nc1cccc(S(=O)(=O)N2CCCCCC2)c1)c1cc(=O)c2ccccc2o1 | 21% | . | -42% | . | 20µM* | -39%
CCCCCCCCCCCCC/C=C\[C@@H](O)[C@H](CO)NC(C)=O | 7% | . | . | -1 | . | -1%
Cc1ccc(-c2nc(NC(=O)c3nn(C)cc3[N+](=O)[O-])sc2C)cc1C | 8%[38.3 µM] | ? | -8%[46.1 µM] | 2 | 7.9µM* | -89%
CC(NC(=O)Nc1ccc(O)cc1)(C(F)(F)F)C(F)(F)F | 4% | -100* | 6%[46.1 µM] | 9 | 10% | 1%[10 µM]
Cc1ccc(-c2nn(-c3ccccc3)cc2/C=N/NC(=O)c2ccc(Br)o2)cc1 | 19%[38.3 µM] | -9 | 7.9µM* | 12 | 7.1µM* | -42%
COCCn1c(=O)c(C)nc2cnc(N3CCOCC3)nc21 | 10% | . | . | . | . | -1%
O=C(C(Cc1ccccc1)N1C(=O)c2ccccc2C1=O)N1CCc2ccccc21 (stereo not drawn) | 16% | -100* | ? | 0 | ? | 30%[10 µM]
CN1/C(=C\C(=O)COc2ccc3c(c2)OCO3)C(C)(C)c2ccccc21 | 48%[38.3 µM] | 52 | -26%[46.1 µM] | 9 | 22µM* | -19%
CCOC(=O)c1ccc(NC(=O)Nc2ccc(S(N)(=O)=O)cc2)cc1 | 1%[38.3 µM] | -122* | 3%[46.1 µM] | -1 | 10% | -16%[10 µM]
CCNc1sc(C(=O)c2cccs2)c(N)c1C#N | 10%[38.3 µM] | 20 | 0%[46.1 µM] | 1 | -7% | 0%
COC(=O)CSc1nc(N)c(C#N)c(-c2ccc(O)cc2)c1C#N | . | . | 43% | . | -14%[9.22 µM] | 1%[10 µM]

Assay outcomes (PubChem)
